# Reference: PubChem BioAssay
# Calls of active or inactive are those of the source. Unless noted, no rule for the calls is given here.
# How the values were obtained:
# [1] = test system: Wnt5a (protein binding on small-molecule microarray); test: Wnt5a binders on small-molecule microarray, primary screen, biophysical, 635/667 nm fluorescence (AID 1142); conditions: 635 nm fluorescence, higher = more signal;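 also: fluorescence read at 667 nm with signal to noise per printed feature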
# [2] = cell viability in Huh7 cells, primary screen, cytotoxicity control for HCV replication inhibitor project, CellTiter-Glo luminescence, basal, 48 h (AID 1143); conditions: Huh7 HCV replicon, higher = more signal, called active from +8 up or from −8 down;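 also: Huh7 hepatoma cells carrying a hepatitis C replication reporter with no stimulus; test concentration not given here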
# [3] = P. aeruginosa biofilm formation inhibitors, primary screen, PAO1 strain, BacTiter-Glo luminescence, LB-PBS (AID 1144); conditions: 12 h, higher = more signal
# [4] = CREB reporter modulators without forskolin, primary screen, cell-based, PC12, CRE-LacZ reporter, unstimulated (AID 1145); conditions: no forskolin, luminescence, 4.5 h, higher = more signal, called active from +8 up or from −8 down
# [5] = CREB reporter modulators under forskolin, primary screen, cell-based, PC12, CRE-LacZ reporter, forskolin-stimulated (AID 1146); conditions: luminescence, 4.5 h, higher = more signal, called active from +8 up or from −8 down;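 also: PC12 cells with 6xCRE LacZ reporter stimulated by forskolin 10 µM; beta-galactosidase reporter signal reflecting CREB driven transcription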
# [6] = target: Streptavidin (Streptomyces avidinii) (UniProt P22629); test: streptavidin binders on small-molecule microarray, primary screen, artefact control for SMM compound annotation, biophysical, 635/667 nm fluorescence (AID 1147); conditions: streptavidin binding, higher = more signal;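 also: signal reflects streptavidin binding to arrayed compounds as a control protein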
# [7] = small-molecule binders of probe aInhba, primary screen, biochemical, small-molecule microarray, 635/667 nm fluorescence (AID 1148); conditions: higher = more signal;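 also: score merges 667nm spot fluorescence with signal-to-noise for antibody binding to printed compounds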
# Torsin-1A (Homo sapiens) [8] = target: Torsin-1A (Homo sapiens) (UniProt O14656); test: torsin A binders from cell lysate, primary screen, small-molecule microarray, wild-type, 635/667 nm (AID 1149); conditions: COS7 hTOR1A-WT lysate, 635 nm fluorescence, higher = more signal
# Torsin-1A (Homo sapiens) [9] = target: Torsin-1A (Homo sapiens) (UniProt O14656); test: small-molecule binders of mutant TOR1A in lysate, primary screen, cell lysate, small-molecule microarray, COS7 lysate, 635/667 nm fluorescence (AID 1150); conditions: COS7 hTOR1A mutant lysate, 635 nm fluorescence, higher = more signal;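 also: score pools 667 nm emission and signal to noise measuring lysate protein binding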
# [10] = test system: Sonic hedgehog protein (Shh); test: small-molecule binders of Shh protein, primary screen, biochemical, small-molecule microarray, 635/667 nm fluorescence (AID 1151); conditions: small-molecule microarray binding, 635 nm fluorescence; higher = more signal;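 also: Shh protein binding to compounds spotted on small-molecule microarray slides; score combines spot fluorescence intensity with signal-to-noise across triplicate slides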
# [11] = E. coli DRC41 culture turbidity changes, primary screen, E. coli filamentation inducer project, strain DRC41, OD650, 48 h (AID 1152);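 also: E. coli MC1000 strain DRC41 lacking acrAB efflux pump and sulA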; conditions: E. coli DRC41 (acrAB sulA), higher = more signal, called active from +8 up or from −8 down
# [12] = small-molecule binders of probe aLefty1, primary screen, biochemical, small-molecule microarray, 635/667 nm fluorescence (AID 1153); conditions: higher = more signal;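 also: score merges spot fluorescence with signal-to-noise ratio from the scanned slide images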
# [13] = PSAC antagonists in infected red cells, primary screen, cell-based, P. falciparum Indochina, OD700, 1 h (AID 1154); conditions: P. falciparum Indochina infected RBC osmotic lysis, higher = more signal, called active from +8 up or from −8 down
# [14] = PSAC antagonists in infected red cells, primary screen, cell-based, P. falciparum Indochina, OD700, 2 h (AID 1155);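 also: lysis reports solute entry through the parasite surface anion channel PSAC; channel blockers reduce lysis of infected cells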; conditions: P. falciparum Indochina infected erythrocytes, osmotic lysis OD700; higher = more signal, called active from +8 up or from −8 down
# [15] = osmotic lysis modulators in infected erythrocytes, primary screen, PSAC antagonist project, cell-based, P. falciparum Indochina, OD700, 3 h (AID 1156); conditions: higher = more signal, called active from +8 up or from −8 down
# [16] = PSAC antagonists in infected red cells, primary screen, cell-based, P. falciparum Indochina, OD700, 18 h (AID 1157); conditions: P. falciparum Indochina infected erythrocytes, osmotic lysis OD700, 18 h; higher = more signal, called active from +8 up or from −8 down
# [17] = modulators of S6 phosphorylation in cells, primary screen, cell-based, A549, cytoblot, luminescence, serum-stimulated (AID 1158); conditions: A549 phospho-S6 cytoblot, 5 h, higher = more signal;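 also: serum-stimulated A549 lung adenocarcinoma cells; signal is phosphorylated S6 detected by cytoblot immunostaining with HRP secondary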
# [18] = target: NADPH oxidase 2 (Homo sapiens) (UniProt P04839); test: NOX2-dependent H2O2 signal modulators, primary screen, NOX inhibitor project, cell-based, HEK293-NOX2, PMA-stimulated, Amplex Red fluorescence (AID 1159); conditions: 45 min, higher = more signal, called active from +8 up or from −8 down; also: test concentration not given here
# [19] = target: NADPH oxidase 4 (Homo sapiens) (UniProt Q9NPH5); test: NOX4-dependent H2O2 signal modulators, primary screen, NOX inhibitor project, cell-based, HEK293-NOX4, tetracycline-induced, Amplex Red fluorescence (AID 1160); conditions: 45 min, higher = more signal, called active from +8 up or from −8 down
# [20] = target: NADPH oxidase 5 (Homo sapiens) (UniProt Q96PH1); test: NOX5-dependent H2O2 signal modulators, primary screen, NOX inhibitor project, cell-based, HEK293-NOX5, Amplex Red fluorescence (AID 1161); conditions: HEK293-NOX5, ionomycin, 45 min, higher = more signal
# NADPH oxidase 5 (Homo sapiens), sequence (Q96PH1 whole entry, looked up): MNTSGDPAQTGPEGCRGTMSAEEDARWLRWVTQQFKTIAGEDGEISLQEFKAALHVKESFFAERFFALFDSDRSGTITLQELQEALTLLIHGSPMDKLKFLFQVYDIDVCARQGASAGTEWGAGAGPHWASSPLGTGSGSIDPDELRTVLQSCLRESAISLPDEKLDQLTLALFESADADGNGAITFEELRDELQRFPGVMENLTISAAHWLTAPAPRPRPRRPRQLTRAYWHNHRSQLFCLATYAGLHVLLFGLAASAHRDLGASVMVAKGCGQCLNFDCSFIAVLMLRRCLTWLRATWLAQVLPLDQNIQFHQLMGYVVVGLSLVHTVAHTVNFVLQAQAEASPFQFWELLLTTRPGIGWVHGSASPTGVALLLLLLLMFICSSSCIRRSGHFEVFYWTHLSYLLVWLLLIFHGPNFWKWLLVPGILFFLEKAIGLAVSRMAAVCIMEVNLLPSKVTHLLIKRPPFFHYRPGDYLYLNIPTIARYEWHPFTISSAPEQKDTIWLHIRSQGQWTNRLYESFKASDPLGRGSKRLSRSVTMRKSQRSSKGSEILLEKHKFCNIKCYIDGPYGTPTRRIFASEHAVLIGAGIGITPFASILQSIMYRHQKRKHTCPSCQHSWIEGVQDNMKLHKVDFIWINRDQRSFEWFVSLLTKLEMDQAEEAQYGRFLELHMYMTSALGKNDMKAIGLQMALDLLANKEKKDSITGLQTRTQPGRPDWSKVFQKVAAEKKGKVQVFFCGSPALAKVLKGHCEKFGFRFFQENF
# Torsin-1A (Homo sapiens), sequence (O14656 whole entry, looked up): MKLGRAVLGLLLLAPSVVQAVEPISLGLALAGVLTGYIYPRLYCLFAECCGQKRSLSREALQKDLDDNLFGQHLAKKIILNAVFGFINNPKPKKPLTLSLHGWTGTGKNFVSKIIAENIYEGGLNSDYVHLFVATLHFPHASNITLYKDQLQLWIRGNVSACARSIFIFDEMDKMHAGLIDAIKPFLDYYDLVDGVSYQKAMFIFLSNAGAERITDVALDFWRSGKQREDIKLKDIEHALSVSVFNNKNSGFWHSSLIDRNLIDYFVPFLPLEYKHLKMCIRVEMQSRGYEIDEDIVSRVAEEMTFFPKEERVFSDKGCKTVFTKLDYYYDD
# Streptavidin (Streptomyces avidinii), sequence (P22629 whole entry, looked up): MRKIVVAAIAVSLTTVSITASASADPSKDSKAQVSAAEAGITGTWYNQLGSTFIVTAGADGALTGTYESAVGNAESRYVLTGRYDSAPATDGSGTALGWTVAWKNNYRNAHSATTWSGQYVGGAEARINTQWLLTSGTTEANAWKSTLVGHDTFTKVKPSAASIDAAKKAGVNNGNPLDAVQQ
# NADPH oxidase 2 (Homo sapiens), sequence (P04839 whole entry, looked up): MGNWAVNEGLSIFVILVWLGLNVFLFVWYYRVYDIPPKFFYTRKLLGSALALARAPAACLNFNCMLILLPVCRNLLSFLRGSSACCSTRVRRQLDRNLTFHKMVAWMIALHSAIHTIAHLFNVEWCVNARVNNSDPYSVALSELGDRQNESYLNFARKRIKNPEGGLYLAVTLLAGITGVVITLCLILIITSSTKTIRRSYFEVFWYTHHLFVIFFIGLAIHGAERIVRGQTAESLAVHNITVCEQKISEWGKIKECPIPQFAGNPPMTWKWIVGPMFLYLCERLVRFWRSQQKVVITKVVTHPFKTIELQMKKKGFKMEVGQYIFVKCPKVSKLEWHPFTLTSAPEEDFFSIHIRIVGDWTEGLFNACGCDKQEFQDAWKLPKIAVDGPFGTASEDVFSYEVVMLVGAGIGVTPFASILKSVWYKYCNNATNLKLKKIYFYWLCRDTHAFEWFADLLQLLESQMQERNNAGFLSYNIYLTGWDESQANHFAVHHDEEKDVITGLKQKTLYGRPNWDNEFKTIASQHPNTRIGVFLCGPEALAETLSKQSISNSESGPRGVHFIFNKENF
# NADPH oxidase 4 (Homo sapiens), sequence (Q9NPH5 whole entry, looked up): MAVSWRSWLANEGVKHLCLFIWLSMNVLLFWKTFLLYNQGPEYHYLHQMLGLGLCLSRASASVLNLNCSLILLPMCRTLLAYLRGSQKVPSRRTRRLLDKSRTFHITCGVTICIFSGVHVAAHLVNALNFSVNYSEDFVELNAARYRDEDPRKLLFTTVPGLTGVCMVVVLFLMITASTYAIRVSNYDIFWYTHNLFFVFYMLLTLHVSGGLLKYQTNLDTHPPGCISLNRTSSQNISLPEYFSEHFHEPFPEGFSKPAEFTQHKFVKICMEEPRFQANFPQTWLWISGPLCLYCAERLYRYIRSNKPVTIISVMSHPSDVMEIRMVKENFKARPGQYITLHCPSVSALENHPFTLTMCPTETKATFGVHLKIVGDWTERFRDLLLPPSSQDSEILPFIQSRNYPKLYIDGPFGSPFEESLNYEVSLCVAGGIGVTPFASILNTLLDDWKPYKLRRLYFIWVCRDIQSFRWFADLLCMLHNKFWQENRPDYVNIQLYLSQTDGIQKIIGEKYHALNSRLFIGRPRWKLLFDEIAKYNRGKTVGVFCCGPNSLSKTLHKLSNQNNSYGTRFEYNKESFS
Structure (SMILES),composite z-score [1],z-score [2],z-score [3],z-score [4],z-score [5],composite z-score [6],composite z-score [7],composite z-score (Torsin-1A (Homo sapiens) [8]),composite z-score (Torsin-1A (Homo sapiens) [9]),composite z-score [10],z-score [11],composite z-score [12],z-score [13],z-score [14],z-score [15],z-score [16],z-score [17],z-score [18],z-score [19],z-score [20]
CCCNC(=O)[C@@H]1c2ccccc2C(=O)N(Cc2ccc(OC(F)(F)F)cc2)[C@H]1c1ccc(CO)cc1,0.474,-0.88 (inactive),0.256 (inactive),-0.322 (inactive),-0.283 (inactive),-0.127,-0.0963,0.0008,-0.424,0.346,0.52 (inactive),-0.0099,1.23 (inactive),-0.146 (inactive),1.03 (inactive),-0.406 (inactive),0.289,-0.62 (inactive),0.184 (inactive),1.75
CC(C)N1CC=CC23O[C@@H]4C=CCCOC(=O)C4[C@H]2C(=O)N(CCCO)[C@@H]3C1=O (stereo not given in full),-0.352,-2.89 (inactive),-0.614 (inactive),-0.749 (inactive),-0.313 (inactive),-0.912,-0.0933,-1.02,-0.457,0.403,2.91 (inactive),0.0656,-0.0633 (inactive),-0.706 (inactive),1.3 (inactive),-0.646 (inactive),0.842,-1.67 (inactive),-2.17 (inactive),-2.78
C=CCN1C(=O)[C@]2(CCC(=O)OC(C)(C)C)N=C(c3ccc(OCCCO)cc3)O[C@@H]2c2ccccc21,0.176,-3.67 (inactive),-0.149 (inactive),0.124 (inactive),-1.99 (inactive),0.0475,0.0631,-0.0806,0.19,1.71,0.736 (inactive),0.576,34.1 (active),32.3 (active),2.29 (inactive),12.1 (active),0.708,-2.67 (inactive),0.56 (inactive),-0.299
O=C(O)[C@@H]1C[C@@H]2C(=O)N3CCC[C@H]3C(=O)N2[C@@H]1c1ccc(O)cc1,0.357,-2.79 (inactive),0.235 (inactive),0.0205 (inactive),-1.18 (inactive),0.262,0.0586,0.746,0.643,1.61,2.3 (inactive),0.266,3.69 (inactive),-0.325 (inactive),-3.21 (inactive),-1.54 (inactive),0.722,-8.21 (active),-4.92 (inactive),-5.18
O=C(c1ccccc1)N1C(=O)[C@]2(Cc3ccccc31)N=C(c1ccc(OCCCO)cc1)O[C@@H]2c1ccccc1,1.09,-5.16 (inactive),-0.378 (inactive),2.67 (inactive),2.1 (inactive),0.431,-0.0361,0.357,0.562,2.09,-0.857 (inactive),0.297,21.9 (active),8.53 (active),0.0521 (inactive),1.35 (inactive),-0.203,0.491 (inactive),-0.703 (inactive),-1.77
C=CCNC(=O)[C@@H]1[C@H]2C(=O)O[C@H](c3ccccc3)[C@H](c3ccccc3)N2[C@H](c2ccc(O)cc2)[C@@]12C(=O)N(C(=O)OCCOC)c1ccc(C#CC3=CCCCC3)cc12,0.432,-2.12 (inactive),0.411 (inactive),0.346 (inactive),-0.0705 (inactive),0.268,0.0705,0.87,0.686,1.86,-1.1 (inactive),0.319,1.78 (inactive),0.836 (inactive),-0.942 (inactive),0.313 (inactive),0.0229,1.61 (inactive),0.339 (inactive),0.344
COC(=O)C1=CC(CCCO)=CC(c2ccc(CN3CCCC3)cc2)N(Cc2cccc(OC(F)(F)F)c2)C=C1C(=O)OC (stereo not given),-0.0146,-2.24 (inactive),1.23 (inactive),-0.554 (inactive),-0.727 (inactive),0.644,0.0769,0.648,1.18,-0.136,-0.418 (inactive),0.241,0.119 (inactive),-0.984 (inactive),0.456 (inactive),-2.27 (inactive),1.38,0.439 (inactive),-0.351 (inactive),0.628
C[N+](C)(C)CCCCCCNC(=O)[C@@H]1C[C@@H]2C(=O)N3CCC[C@H]3C(=O)N2[C@@H]1c1ccc(O)cc1,0.311,0.143 (inactive),-0.573 (inactive),-0.663 (inactive),-0.62 (inactive),-0.31,-0.0762,1.25,1.15,2.12,0.524 (inactive),-0.021,1.55 (inactive),-0.15 (inactive),-0.72 (inactive),-0.117 (inactive),-0.196,-0.425 (inactive),0.375 (inactive),-0.233
CN(C)C(=O)[C@@]1(Cc2ccccc2)N=C(c2ccc(OCCCO)cc2)O[C@H]1c1ccccc1,0.87,-3.42 (inactive),-0.315 (inactive),0.195 (inactive),-0.925 (inactive),1.29,0.715,0.435,0.0678,0.141,0.756 (inactive),-0.0171,14.9 (active),2.63 (inactive),1.4 (inactive),1.33 (inactive),-0.39,-0.896 (inactive),0.068 (inactive),-1.7
C#CCN([C@@H](Cc1ccccc1)C(=O)OC)[C@@H](/C=C/C1CC1)[C@H](O)Cc1ccccc1,-0.476,-3.22 (inactive),0.398 (inactive),1.67 (inactive),-0.0949 (inactive),-0.676,-0.157,0.239,-0.211,0.314,-0.634 (inactive),-0.0538,1.09 (inactive),0.443 (inactive),-0.0572 (inactive),-0.307 (inactive),-0.169,-0.284 (inactive),-0.417 (inactive),-2.34
Cn1cccc1C(O)C1C=CC2C(=O)N(c3ccccc3)C(=O)C2N1Nc1ccccc1 (stereo not given),0.402,0.525 (inactive),-0.758 (inactive),-0.525 (inactive),-0.0981 (inactive),1.77,0.153,0.478,0.726,0.379,-0.548 (inactive),0.358,2.42 (inactive),1.31 (inactive),0.361 (inactive),1.44 (inactive),-0.55,-1.34 (inactive),-1.94 (inactive),-1.81
CCCC1(C(=O)OC)C=C2C(=C(C)C(=O)C2C)CN1 (stereo not given),0.0439,0.442 (inactive),-0.473 (inactive),2.3 (inactive),2.15 (inactive),-0.381,0.0487,0.149,-0.0341,-0.552,-1.8 (inactive),0.193,-0.0775 (inactive),-0.0273 (inactive),-0.0148 (inactive),0.274 (inactive),-0.386,0.43 (inactive),-1.28 (inactive),-2.88
OCCCC1=CC(c2ccc(CN3CCCC3)cc2)N(Cc2cc3c(cc2Br)OCO3)CC1 (stereo not given),0.268,-1.1 (inactive),-0.808 (inactive),-0.932 (inactive),0.821 (inactive),0.0246,-0.152,0.763,0.585,1.04,0.0676 (inactive),0.192,3.7 (inactive),0.63 (inactive),0.795 (inactive),0.601 (inactive),-0.187,-3.1 (inactive),-1.21 (inactive),-1.2
COCCCNC(=O)[C@@]1(Sc2ccc(C)cc2)CC(=O)N(C2Cc3ccccc3C2)[C@@H]1c1ccc(CO)cc1,-0.228,-4.69 (inactive),-1.03 (inactive),0.685 (inactive),1.95 (inactive),-1.17,-0.327,-1.86,-1.35,-1.45,0.625 (inactive),0.0653,1.86 (inactive),-0.562 (inactive),1.03 (inactive),-1.78 (inactive),2.12,0.00261 (inactive),-0.107 (inactive),-1.76
O=C1C2C=CC(C(O)C3CC=CCC3)N(Nc3ccccc3)C2C(=O)N1c1ccccc1 (stereo not given),-0.0727,-2.74 (inactive),-0.879 (inactive),0.426 (inactive),0.305 (inactive),0.801,0.292,-0.235,0.687,-0.143,-1.5 (inactive),0.663,3.38 (inactive),-0.228 (inactive),1.53 (inactive),-1.33 (inactive),0.879,-3.1 (inactive),-4.95 (inactive),-6.07
Cc1ccc(C(C)CC(O)C2C=CC3C(=O)N(c4ccccc4)C(=O)C3N2Nc2ccccc2)o1 (stereo not given),0.158,-2.95 (inactive),-0.443 (inactive),0.636 (inactive),0.367 (inactive),1.19,0.0792,0.145,1.11,-0.125,-1.13 (inactive),0.738,4.07 (inactive),1 (inactive),-0.0498 (inactive),-0.374 (inactive),2.07,-3.07 (inactive),-5.71 (inactive),-4.91
CC(C)[Si](C#CCCCC#N)(O[C@H](c1ccccc1)c1cn(Cc2ccccc2)nn1)C(C)C,0.125,-0.507 (inactive),-0.319 (inactive),0.773 (inactive),-0.0473 (inactive),0.62,-0.157,0.148,0.194,0.531,1.99 (inactive),-0.253,1.05 (inactive),0.0907 (inactive),0.866 (inactive),0.137 (inactive),0.249,-0.502 (inactive),0.912 (inactive),0.536
